Hit rate of the full screen: of about 390,000 compounds, about 4,000 (1%) were called active. Another 7% or so got no clear call; they are omitted. This is one part of a sample in which actives are shown more often than they occur. The rule behind the calls is not given here.
Target: T1, DNA polymerase iota (Homo sapiens) (UniProt Q9UNA4)
T1 sequence (whole entry): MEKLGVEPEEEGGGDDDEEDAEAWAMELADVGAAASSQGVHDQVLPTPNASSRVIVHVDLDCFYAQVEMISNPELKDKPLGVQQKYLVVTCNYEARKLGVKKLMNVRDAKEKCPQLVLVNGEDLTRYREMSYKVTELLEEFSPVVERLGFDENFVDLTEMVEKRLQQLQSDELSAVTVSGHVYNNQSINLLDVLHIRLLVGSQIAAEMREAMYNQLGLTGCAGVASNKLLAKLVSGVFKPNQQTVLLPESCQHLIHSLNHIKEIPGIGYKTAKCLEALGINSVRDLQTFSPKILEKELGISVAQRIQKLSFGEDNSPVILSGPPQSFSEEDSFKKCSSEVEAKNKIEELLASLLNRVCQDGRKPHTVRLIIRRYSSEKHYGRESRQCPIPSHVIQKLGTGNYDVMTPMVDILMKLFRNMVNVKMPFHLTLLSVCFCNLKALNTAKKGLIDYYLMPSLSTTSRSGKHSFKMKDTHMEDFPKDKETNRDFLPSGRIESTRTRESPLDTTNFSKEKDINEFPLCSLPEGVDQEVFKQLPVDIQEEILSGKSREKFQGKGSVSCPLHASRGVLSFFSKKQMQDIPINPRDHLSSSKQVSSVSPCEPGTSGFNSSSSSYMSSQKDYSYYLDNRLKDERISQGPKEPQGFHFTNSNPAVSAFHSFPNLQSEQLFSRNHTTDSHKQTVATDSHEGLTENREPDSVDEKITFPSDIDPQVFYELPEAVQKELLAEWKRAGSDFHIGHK
Assay: qHTS for Inhibitors of Polymerase Iota. [Related pubchem assays (depositor defined):AID588623]
Assay type: functional

| Structure (SMILES) | Potency |
| --- | --- |
| Cl.NC(CCC(=O)O)C(=O)O (configuration not stated) | inactive |
| COc1ccc(OC)c(/C=C/c2cccc3c2N(CCCCI)C=S3/C=C/c2cc(OC)ccc2OC)c1 (configuration not stated) | 70.8 µM (active) |

Reference: ChEMBL document CHEMBL1201862, “PubChem BioAssay data set” (2004)
